Source: PubChem (several laboratories)
ALR inh – human ALR oxidase inhibition via reduced H2O2. P55789. purified ALR, DTT oxidation, H2O2 HRP-luminol luminescence. inhibition, % (concentration not given with the values). 3.8% of 290,000 active. AID 485317;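 active = mean replicate inhibition above about 79%, with every replicate also reaching it, limit read from the data; inconclusive = only one of the two criteria met; inactive = mean below limit and not every replicate reaching it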
PABP polyA inh – PABP-poly(A) binding inhibition; 1% of 290,000 active; P11940; inhibition, % at 35 µM; PABP-poly(A) RNA binding, fluorescence polarization; AID 2014;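 also: calls also rest on retests at 20 µM and on dose response follow-up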
MLLE-PAM2 inh – inhibitors of microRNA-mediated deadenylation, human PABP1 MLLE binding; GST-MLLE / FITC-PAM2 fluorescence polarization; AID 588489; 0.36% of 360,000 active; P11940; inhibition, % at 20 µM; in the data active = inhibition above about 35%, passing the limit was not always enough;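 also: plate controls were DMSO wells with GST-MLLE for no effect and wells lacking GST-MLLE protein for full effect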
SUMO HTRF inh – inhibitors of human SUMOylation (UBC9). P63279. HTRF SUMOylation assay, SAE1/SAE2 + UBC9, in vitro. inhibition, % at 35 µM. 0.36% of 290,000 active. AID 2006; in the data active = inhibition above about 50%, passing the limit was not always enough; inconclusive = no clear call, values can overlap the other calls
Target sequence (P63279 whole entry, looked up): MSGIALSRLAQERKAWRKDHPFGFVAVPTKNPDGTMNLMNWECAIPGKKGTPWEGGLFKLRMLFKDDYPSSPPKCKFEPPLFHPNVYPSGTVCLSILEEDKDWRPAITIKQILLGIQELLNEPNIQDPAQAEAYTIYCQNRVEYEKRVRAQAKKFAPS
eIF4H FP inh – inhibitors of RNA binding by human eIF4H. Q15056. eIF4H fluorescence polarization binding assay. inhibition, % at 35 µM. 0.94% of 290,000 active. AID 2012;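 also: calls also rest on retests at 20 µM and on dose response follow-up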
Efflux pump mplx – antifungal efflux pump inhibition, Nile Red retention; 0.44% of 330,000 active; S. cerevisiae Candida pump triplex; AID 485275; inhibition, % at 10 µM;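 active = plate passing quality check with inhibition over a set limit, or well fluorescence over plate mean plus 4 SD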;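 also: Nile Red retained in pooled yeast measured as flow cytometry median fluorescence; 0% = buffer negative control and 100% = Enniatin B positive control; higher means more Nile Red kept so more efflux inhibition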
Active calls of the source: *. Only some compounds are listed: those with a hit (about 4.7% of all), similar ones and a draw of the others. Unless noted, no rule for the calls is given here.

COc1ccccc1C(=O)NN1C(=O)/C(=C/c2cccn2C)SC1=S was read as PABP polyA inh 73*, SUMO HTRF inh 25 and eIF4H FP inh 71.
`Cc1ccc(-c2cn3c(=S)[nH]nc3s2)cc1` gave ALR inh 86*, PABP polyA inh 5, MLLE-PAM2 inh -3, SUMO HTRF inh -4, eIF4H FP inh -18 and Efflux pump mplx 0.
Screening CCN(CCc1ccccc1)c1ccc2c(c1)C1CC2CCN1Cc1ccccc1 (configuration not stated) returned MLLE-PAM2 inh 8.
Screening CC1CC(C)CN(S(=O)(=O)c2ccc3c(c2)CC(=O)N3)C1 (configuration not stated) returned ALR inh -1, MLLE-PAM2 inh 9 and Efflux pump mplx 0.
For COc1ccc(NC(=S)N(Cc2ccc(C(=O)O)cc2)Cc2ccc(OC)c(OC)c2)cc1 the results were ALR inh -2, PABP polyA inh active, MLLE-PAM2 inh -10, SUMO HTRF inh 8, eIF4H FP inh 91* and Efflux pump mplx 0.
For COc1cc(/C=C(/C(=O)c2cccs2)c2nc3ccccc3[nH]2)cc(OC)c1O the results were ALR inh 100*, PABP polyA inh 1, MLLE-PAM2 inh -3, SUMO HTRF inh 4, eIF4H FP inh 0 and Efflux pump mplx 0.
`CC1CCN(C(=S)c2ccc([N+](=O)[O-])cc2)CC1` gave ALR inh -15, PABP polyA inh 21, MLLE-PAM2 inh 44*, SUMO HTRF inh -42, eIF4H FP inh 3 and Efflux pump mplx 0.
For Cc1cc(NC(=O)CSc2cc(C)c3ccccc3n2)no1 the results were ALR inh -6, MLLE-PAM2 inh 8 and Efflux pump mplx 0.
`CCOc1ccc2c(c1)nc(SCC(=O)c1cccs1)n2C` gave ALR inh 97*, PABP polyA inh 2, MLLE-PAM2 inh -111, SUMO HTRF inh 8, eIF4H FP inh 3 and Efflux pump mplx 0.
Screening O=c1[nH][nH]c2c(N=Cc3ccccc3O)ccc(F)c12 returned PABP polyA inh inconclusive, MLLE-PAM2 inh 49*, SUMO HTRF inh 66* and eIF4H FP inh inconclusive.
`O=c1cc(CN2CCN(c3ccc(O)cc3)CC2)nc2scc(-c3ccccc3)n12` gave ALR inh 94*, PABP polyA inh -4, MLLE-PAM2 inh -11, SUMO HTRF inh 24, eIF4H FP inh 44 and Efflux pump mplx 0.
`C/C(=N\NC(=O)c1cc(O)ccc1O)c1cccc(NC(=O)c2cccc(Cl)c2)c1` gave ALR inh 90*, PABP polyA inh 29*, MLLE-PAM2 inh 2, SUMO HTRF inh 15, eIF4H FP inh 85* and Efflux pump mplx 0.
Cc1ccc2[nH]c3c(N4CCN(Cc5ccccc5)CC4)ncnc3c2c1 was read as ALR inh 12, PABP polyA inh 1, MLLE-PAM2 inh -15, SUMO HTRF inh -2, eIF4H FP inh 1 and Efflux pump mplx 0.
`N#CCC(=O)Nc1ccc(C(=O)OCC(=O)NC(=O)Nc2ccc3c(c2)OCCO3)cc1` gave ALR inh 99*, MLLE-PAM2 inh -31 and Efflux pump mplx 0.
`COc1cc2ccc(=O)oc2cc1O` gave ALR inh 98*, MLLE-PAM2 inh -13 and Efflux pump mplx 0.
`OCC#CCSc1nnc(-c2ccc(Br)cc2)o1` gave ALR inh 4, PABP polyA inh -6, MLLE-PAM2 inh -90, SUMO HTRF inh -10, eIF4H FP inh -14 and Efflux pump mplx 0.
CCC(C(=O)O)N1C(=O)/C(=C/c2cccn2C)SC1=S (configuration not stated) was read as ALR inh 5, PABP polyA inh 12, MLLE-PAM2 inh -151, SUMO HTRF inh 0, eIF4H FP inh inconclusive and Efflux pump mplx 1.
`C[N+]1(CC(=O)NNc2c3ccccc3nc3ccccc23)CCOCC1` gave ALR inh 99*, PABP polyA inh -3, SUMO HTRF inh -8, eIF4H FP inh -10 and Efflux pump mplx 0.
O=C(NCCN1CCCC1)c1ccc(Br)cc1 was read as ALR inh -17, PABP polyA inh 1, MLLE-PAM2 inh 12, SUMO HTRF inh 6, eIF4H FP inh -5 and Efflux pump mplx 0.
For O=C(NCc1ccccc1OC(F)(F)F)C1CCC(=O)N(CCc2ccccn2)C1 (configuration not stated) the results were ALR inh -6, PABP polyA inh -1, MLLE-PAM2 inh 9, SUMO HTRF inh 2, eIF4H FP inh -1 and Efflux pump mplx 0.
Screening CCOC(=O)c1ccc(NC(=O)CSCCC(=O)O)cc1 returned ALR inh 99*, PABP polyA inh 1, MLLE-PAM2 inh -13, SUMO HTRF inh 2, eIF4H FP inh 2 and Efflux pump mplx 0.
CCCn1nnnc1NCc1ccc(C(C)C)cc1 was read as ALR inh -1, PABP polyA inh -1, MLLE-PAM2 inh 12, SUMO HTRF inh 12, eIF4H FP inh 6 and Efflux pump mplx 0.
For Nc1ccccc1C(=O)NNc1c2ccccc2nc2ccccc12 the results were ALR inh 98*, PABP polyA inh 11, MLLE-PAM2 inh -45, SUMO HTRF inh 0, eIF4H FP inh -8 and Efflux pump mplx 0.
For COCCCN(C(=O)CCOc1ccc(C)cc1)c1c(N)n(Cc2ccccc2)c(=O)[nH]c1=O the results were ALR inh 3, MLLE-PAM2 inh -17 and Efflux pump mplx 1.
Screening O=C1NC(=O)C2(C=C(c3ccccc3)C(O)(c3ccccc3)C2)N1 (configuration not stated) returned MLLE-PAM2 inh -11.
For COCCNC(=O)C1(C)CCCN(C(=O)COc2ccccc2)C1 (configuration not stated) the results were MLLE-PAM2 inh 16.
`FC(F)Oc1ccc(NC(=S)NCc2ccccc2)cc1` gave ALR inh 3, PABP polyA inh 26, MLLE-PAM2 inh -24, SUMO HTRF inh -1, eIF4H FP inh 2 and Efflux pump mplx 0.
`O=C(NC1CCC(O)CC1)c1ccc(-c2ccc(Cl)cc2)o1` (configuration not stated) gave ALR inh 11, MLLE-PAM2 inh -8 and Efflux pump mplx 0.
COc1cccc(/C=N/NC(=O)CCn2nnc3ccccc32)c1 was read as ALR inh 19, PABP polyA inh -10, MLLE-PAM2 inh 16, SUMO HTRF inh 0, eIF4H FP inh -3 and Efflux pump mplx 0.
Screening Cc1ccc(O)c(C=Nc2cc(C)ccc2O)c1 returned PABP polyA inh 118, MLLE-PAM2 inh 4, SUMO HTRF inh 18, eIF4H FP inh 68 and Efflux pump mplx 0.
